Compound activity: PubChem BioAssay, several laboratories
A selection: hits, their analogues and other compounds. The true share with any hit is near 11%.
Lmaj promast – reduces viability of Leishmania major promastigotes. resazurin fluorescence viability. inhibition, % at 10 µM. 200,000 tested, 9% active; in the data active means inhibition above about 50%;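 further: promastigotes grown with compound for 44 hours at 28 °C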
INS promoter inh – TRM-6 insulin promoter activity inhibition; TRM-6 cells (human fetal islet line), insulin promoter-eGFP reporter, imaging; reporter expression induced with tamoxifen; inhibition, % at 2 µM; 130,000 tested, 0.9% active; AID 1273;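 active means inhibition above the mean plus 3 SD, with well images judged a real hit on visual review, cut at about 60% in these data, passing the limit was not always enough; inconclusive means inhibition over the cutoff but images rejected on review; inactive means inhibition not above the cutoff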
Insulin prom up – MIN6 insulin promoter up-regulation; MIN6 insulin promoter-GFP reporter, high-content imaging; stronger effect = higher value; z-score at 5 µM; 190,000 tested, 0.3% active; AID 1625;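 active means z-score above 3 at 5 µM with at least 500 cells counted in the well; inconclusive means wells under 500 cells, flagged as cytotoxic or low count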
WT yeast gro inh – growth inhibition of WT yeast, mitochondrial fusion screen | mitochondrial fusion phenotypic screen, WT strain | inhibition, % at 10 µM | 190,000 tested, 2.1% active; in the data active means inhibition above about 58%; tested in S. cerevisiae
Autophagy mod – autophagy modulation, high-content screen; MEF GFP-LC3 puncta imaging; test concentration mostly 10 µM; calls only at 10 µM (by protocol); 190,000 tested, 0.98% active;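 active means percentage of spot-positive cells more than 3 SD above its plate mean, without a fluorescence outlier flag or 80% toxicity; inconclusive means no clear call, values can overlap the other calls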;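 further: spot-positive cell cutoff set from DMSO-treated cells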
Lmaj promast 1uM – blocks Leishmania major promastigote growth at 1 uM, repeat screen; shares compounds with Lmaj promast; AID 1258; L. major promastigote growth, resazurin fluorescence, 48 h; 1,100 tested, 13% active; inhibition, % at 1 µM;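 active means inhibition above about 50% in both repeat tests, limit read from the data; inconclusive means one repeat under the set limit, the other over it; inactive means both repeats under the set limit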
The depositor's hits bear a star.

CCOC(=O)c1cc(NC(=O)CC(C)(C)CC(=O)O)ccc1N1CCCCC1 was read as Insulin prom up -0.52.
For CCOC(=O)N1CCc2c(sc(NC(C)=O)c2C(N)=O)C1 the results were Lmaj promast -2, WT yeast gro inh -4 and Autophagy mod inactive.
`CCOc1ccc(N(CC)S(=O)(=O)c2ccc3c(c2)oc(=O)n3C)cc1` gave Lmaj promast 57*, INS promoter inh -29, WT yeast gro inh -29, Autophagy mod inactive and Lmaj promast 1uM -12.
Screening CCc1cc2c(=O)n(Cc3ccccc3)c(SC3CCOC3=O)nc2s1 (centres undefined) returned Lmaj promast 1, WT yeast gro inh 11 and Autophagy mod inactive.
Cc1ccc2[nH]c3c(c2c1)CCc1cn[nH]c1-3 was read as Lmaj promast 52*, INS promoter inh 0, Insulin prom up -0.7, WT yeast gro inh 17, Autophagy mod inactive and Lmaj promast 1uM -8.
CCOC(=O)C(=NCC1CCCO1)NNc1ccccc1Cl (centres undefined) was read as Insulin prom up 0.11.
Screening Cc1cc(Br)ccc1OCC(=O)NNC(=O)Cc1ccccc1 returned Lmaj promast -6, INS promoter inh -42, Insulin prom up 0.51, WT yeast gro inh -5 and Autophagy mod inactive.
`O=C1CN(c2ccc(Cl)cc2)C2(CCCCC2)S1` gave Lmaj promast 66*, INS promoter inh -11, Insulin prom up -0.28, WT yeast gro inh -1, Autophagy mod inactive and Lmaj promast 1uM -18.
COc1ccc(/C=C2\CN(Cc3ccccc3)C/C(=C\c3ccc(OC)cc3OC)C2=O)c(OC)c1 was read as Lmaj promast 71*, Insulin prom up -1.4, WT yeast gro inh 1, Autophagy mod inactive and Lmaj promast 1uM -2.
For COc1ccccc1C(=O)Nc1ccc(-c2nnn(CC(=O)NCc3ccco3)n2)cc1 the results were Insulin prom up -0.35.
Screening CCN1C=C(Cc2ccc(OC)cc2)C2=C(C1)C(c1ccc(OC)cc1)C(C#N)=C(N)O2 (centres undefined) returned Lmaj promast 100*, Insulin prom up 0.36, WT yeast gro inh -4, Autophagy mod inactive and Lmaj promast 1uM -3.
`CCc1ccc(NSc2ccccc2[N+](=O)[O-])cc1` gave Lmaj promast 99*, INS promoter inh 0, Insulin prom up -0.07, WT yeast gro inh 80*, Autophagy mod inactive and Lmaj promast 1uM 71*.
Screening O=P(CCCCCCCCCP(=O)(c1ccccc1)c1ccccc1)(c1ccccc1)c1ccccc1 returned Lmaj promast 93*, INS promoter inh -22, Insulin prom up -0.39, WT yeast gro inh 16, Autophagy mod inactive and Lmaj promast 1uM -5.
For COc1cccc(NC(=O)N(C2CCCCC2)C(C)c2cccs2)c1 (centres undefined) the results were Lmaj promast 12, INS promoter inh -20, Insulin prom up -0.15, WT yeast gro inh 11 and Autophagy mod inactive.
For CCN(CC)CC(=O)Nc1ccc2c(c1)N(C(=O)CN(CC)CC)c1ccccc1CC2 the results were Lmaj promast 99*, Insulin prom up 0.37, WT yeast gro inh 10, Autophagy mod inactive and Lmaj promast 1uM 8.
Screening S=C(Nc1ccc(Cl)c(Cl)c1)NC1CCCCC1 returned Lmaj promast 18, INS promoter inh -9, Insulin prom up 0.13, WT yeast gro inh -13 and Autophagy mod inactive.
`Cc1ccc(-n2c(SCCN)nnc2-c2cccc(C)c2)cc1` gave Insulin prom up 0.2.
Cc1cc(C)c(Nc2ncnc(N)n2)c(C)c1 was read as Insulin prom up -0.45.
Screening O=C(N/N=C1\C2CN3CCN(C2)CC1(c1ccccc1)C3)c1ccc(F)cc1 returned Lmaj promast -4, INS promoter inh -7, Insulin prom up 0.25, WT yeast gro inh -12 and Autophagy mod inactive.
For CCNC(=O)OCCC12CC3CC(CC(C3)C1)C2 the results were Lmaj promast 86*, Insulin prom up -0.25, WT yeast gro inh -1, Autophagy mod inactive and Lmaj promast 1uM -11.
O=c1sc(Nc2ccccc2)nc2ccsc12 was read as Lmaj promast 100*, INS promoter inh 35, Insulin prom up -0.42, WT yeast gro inh 5, Autophagy mod inactive and Lmaj promast 1uM -16.
